Reference: publication PMC6792352, “Limited Chemical Structural Diversity Found to Modulate Thyroid Hormone Receptor in the Tox21 Chemical Library” (Environmental Health Perspectives, 2019)
Structures can show the parent of a compound that is named as a salt.

What follows are compounds tested on thyroid hormone receptor (endogenous TRα and TRβ). Settings: read-out: Average AC50 (uM) GH3-TRE-Antag, antagonist mode, 1 nM T3, no GH3 cytotoxicity hit.
Parameters: species or system GH3-TRE-Luc (rat pituitary); GH3-TRE-Luc luciferase reporter, antagonist mode against 1 nM T3, loss of signal, qHTS

Structure (SMILES) | AC50
CC(C)Oc1ccc2c(=O)c(-c3ccccc3)coc2c1 [Ipriflavone] | 25 µM
CCCCNC1CC(C)(C)NC(C)(C)C1 [N-Butyl-2,2,6,6-tetramethylpiperidin-4-amine] | 60.2 µM
CCCCNC(=O)n1c(NC(=O)OC)nc2ccccc21 [Benomyl] | 8.81 µM
C[C@]12CC[C@@H]3c4ccc(O)cc4CC[C@H]3[C@@H]1CCC2=O [Estrone] | 0.0388 µM
CCCCN(CCCC)CCC(O)c1cc2c(Cl)cc(Cl)cc2c2cc(C(F)(F)F)ccc12 (stereo not shown) [Halofantrine hydrochloride] | 15.6 µM
OC(CN1CCC(Cc2ccc(F)cc2)CC1)c1ccc(Cl)cc1 (stereo not shown) [Eliprodil] | 19.5 µM
CC[C@H](C)[C@@H](C(=O)O)n1sc2ccccc2c1=O [(2S,3S)-3-Methyl-2-(3-oxo-1,2-benzothiazol-2(3H)-yl)pentanoic acid] | > 90 µM
C/C=C1\C(=O)C[C@H]2[C@@H]3CCC4=CC(=O)CC[C@]4(C)[C@H]3CC[C@]12C [Guggulsterone Z] | 39.2 µM
CN1[C@@H](CC(=O)c2ccccc2)CCC[C@H]1C[C@H](O)c1ccccc1 [Lobeline] | 29.3 µM
CC(C)NCC(O)COc1ccc(CCOCC2CC2)cc1 (stereo not shown) [Betaxolol] | 39.4 µM
c1ccc2c(c1)CCc1ccccc1N2 [10,11-Dihydro-5H-dibenz[b,f]azepine] | 40.6 µM
Cc1ccc(/C=N/n2c(-c3ccccc3)csc2=S)cc1 [Fezatione] | 20.5 µM
O=C1OC2(c3ccc(O)cc3Oc3cc(O)ccc32)c2ccccc21 [Fluorescein] | > 50 µM
